Source: the supplement of paper PMC8047044

Each molecule was assayed on Neuro-2a (assay: neurite formation score, plate-normalized to DMSO control mean 5.04 (score (0-8 scale)); higher = more or longer neurites). Settings: 0.1 µM.
Experimental: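 Neuro-2a mouse neuroblastoma cells in PLL-coated 96-well plates were pre-treated for 1 h in DMEM(+) with each kinase inhibitor at 0.1 µM, then switched to serum-free DMEM(-) with inhibitor to induce neurite outgrowth and fixed about 2-3 h later. Three blinded observers scored neurite formation from 0 (no neurites) to 8 (long neurites on almost all cells).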

Row | SMILES | neurite formation score
1 | CC1=C(C(=O)Nc2cc3cn[nH]c3cc2F)C(c2ccc(C(F)(F)F)cc2)CC(=O)N1 (stereo not given) | 4.21
2 | Cc1cc(C(C)Nc2ccccc2)c2nc(N3CCOCC3)cc(=O)n2c1 (stereo not given) | 3.76
3 | O=C1c2ccc(Nc3ccc(F)cc3F)cc2CCc2ccc(OC[C@H](O)CO)cc21 [Skepinone-L] | 5.25
4 | NC(=S)N/N=C/c1ncccc1N [Triapine] | 3.75
5 | O=S(=O)(NCCNC/C=C/c1ccc(Br)cc1)c1cccc2cnccc12 | 4.75
6 | O=c1cc(-c2cccc3c2Sc2ccccc2S3)oc(N2CCOCC2)c1 | 1.92
7 | C[C@H]1Oc2cc(cnc2N)-c2c(nn(C)c2C#N)CN(C)C(=O)c2ccc(F)cc21 | 5.08
8 | Cn1c(=O)n(-c2ccc(C(C)(C)C#N)cc2)c2c3cc(-c4cnc5ccccc5c4)ccc3ncc21 | 5.21
9 | C[C@]1(O)C[C@@H](c2nc(-c3ccc4ccc(-c5ccccc5)nc4c3)c3c(N)nccn32)C1 [Linsitinib] | 4.54
10 | Cn1sc(=O)n(Cc2ccccc2)c1=O | 4.25
11 | NCC(=O)Nc1ccc(-n2nc(C(F)(F)F)cc2-c2ccc3c(ccc4ccccc43)c2)cc1 | 5.04
12 | CNC(=O)c1ccc(-c2cnc3ncc(Cc4ccc5ncccc5c4)n3n2)cc1F | 4.09
13 | Cn1cnc2c(F)c(Nc3ccc(Br)cc3F)c(C(=O)NOCCO)cc21 | 5.38
14 | CS(=O)(=O)c1cccc(CNc2nc(Nc3ccc4c(c3)CCC(=O)N4)ncc2C(F)(F)F)c1 | 5.09
15 | CO[C@H]1C[C@@H]2CC[C@@H](C)[C@@](O)(O2)C(=O)C(=O)N2CCCC[C@H]2C(=O)O[C@H]([C@H](C)C[C@@H]2CC[C@@H](OCCO)[C@H](OC)C2)CC(=O)[C@H](C)/C=C(\C)[C@@H](O)[C@@H](OC)C(=O)[C@H](C)C[C@H](C)/C=C/C=C/C=C/1C [Everolimus (RAD001)] | 5.54
16 | O=C(NC[C@H](O)CO)c1ccncc1Nc1ccc(I)cc1F | 5.54
17 | Cc1cc2c(F)c(Oc3ncnn4cc(OC[C@@H](C)OC(=O)[C@H](C)N)c(C)c34)ccc2[nH]1 | 4.04
18 | Cc1[nH]c(/C=C2\C(=O)Nc3ccc(S(=O)(=O)Cc4c(Cl)cccc4Cl)cc32)c(C)c1C(=O)N1CCC[C@@H]1CN1CCCC1 | 5.04
19 | COc1cc(C(=O)NC2CCN(C)CC2)ccc1Nc1ncc2c(n1)N(C1CCCC1)CC(F)(F)C(=O)N2C | 4.25
20 | NC(=O)Nc1sc(-c2ccc(F)cc2)cc1C(N)=O | 4.58

Row | SMILES | neurite formation score
21 | C[S+]([O-])c1ccc(-c2nc(-c3ccc(F)cc3)c(-c3ccncc3)[nH]2)cc1 (stereo not given) | 4.88
22 | COc1cc2nccc(Oc3ccc(NC(=O)C4(C(=O)Nc5ccc(F)cc5)CC4)cc3)c2cc1OC [Cabozantinib malate (XL184)] | 4.92
23 | Clc1ccc(C2(c3ccc(-c4cn[nH]c4)cc3)CCNCC2)cc1 | 4.54
24 | O=C(NCCCNc1nc(Nc2cccc(CN3CCOCC3)c2)ncc1C1CC1)C1CCC1 | 5.25
25 | CC(C)n1nc(-c2ccc3oc(N)nc3c2)c2c(N)ncnc21 | 5.25
26 | O=C(/C=C/c1ccc(O)c(O)c1)c1ccc(O)cc1O [Butein] | 4.38
27 | O=[N+]([O-])c1ccc(Nc2nc(N3CCOCC3)nc(N3CCOCC3)n2)cc1 | 5.08
28 | CCc1ccc(/C=C2/SC(=S)NC2=O)cc1 | 5.04
29 | O=C(NOCC1CC1)c1ccc(F)c(F)c1Nc1ccc(I)cc1Cl | 4.71
30 | COc1cc(N2CCC(N)CC2)ccc1Nc1ncc(Cl)c(-c2c[nH]c3ccccc23)n1 | 4.92
31 | CO[C@H]1C[C@@H]2CC[C@@H](C)[C@@](O)(O2)C(=O)C(=O)N2CCCC[C@H]2C(=O)O[C@H]([C@H](C)C[C@@H]2CC[C@@H](OC(=O)C(C)(CO)CO)[C@H](OC)C2)CC(=O)[C@H](C)/C=C(\C)[C@@H](O)[C@@H](OC)C(=O)[C@H](C)C[C@H](C)/C=C/C=C/C=C/1C [Temsirolimus] | 4.21
32 | COc1cc(CCc2cc(NC(=O)c3ccc(N4CC(C)NC(C)C4)cc3)n[nH]2)cc(OC)c1 (stereo not given) | 4.21
33 | CC(C)(C)c1cc(NC(=O)Nc2ccc(-c3cn4c(n3)sc3cc(OCCN5CCOCC5)ccc34)cc2)no1 [Quizartinib (AC220)] | 5.21
34 | Cc1cc(C(=O)NOCCO)c(Nc2ccc(I)cc2F)n(C)c1=O | 3.92
35 | CS(=O)(=O)N1CCC(NC(=O)c2[nH]ncc2NC(=O)c2c(Cl)cccc2Cl)CC1 | 5.09
36 | COc1cc(N2CCOCC2)ccc1Nc1ncc(F)c(Nc2ccccc2NS(C)(=O)=O)n1 | 4.75
37 | O=C(Nc1ccccc1C(=O)NC1CCCCNC1=O)c1cc2ccccc2s1 (stereo not given) | 3.75
38 | CCn1c(N)c(C(=O)NC)c(=O)c2ccc(C#CC(C)(O)COC)nc21 (stereo not given) | 4.42
39 | Cc1cnc(Nc2ccc(N3CCN(C)CC3)cc2)nc1Nc1cccc(S(=O)(=O)NC(C)(C)C)c1 | 2.58
40 | Cc1ccc(NC(=O)c2cccc(N(C)C)c2)cc1NC(=O)c1ccc(O)cc1 | 4.58
